Measurements as given in PubChem BioAssay (NCI).
The panel holds about 83,000 compounds, 20% with a hit somewhere; the sample as a whole holds those more often.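 Method: cells in 96-well plates; compound added at one concentration; 48 h incubation; percent growth measured; values under 10 scored active.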 Unmarked numbers belong to inactive results. Activity calls are given as the source filed them.

Tests used:
Test in all cases: NCI-60 one-dose screen, 48 h (100 = growth as untreated, 0 = no growth, -100 = all killed)
Settings in all cases: 10 µM unless noted
[1] = test system: NCI-H23 lung
[2] = test system: NCI-H226 lung
[3] = test system: NCI-H322M lung
[4] = test system: HOP-62 NSCLC
[5] = test system: NCI-H460 lung
[6] = test system: HOP-92 NSCLC
[7] = test system: NCI-H522 lung
[8] = test system: A549/ATCC NSCLC
[9] = test system: 786-0 renal
[10] = test system: COLO 205 colon

SMILES | growth [1] | growth [2] | growth [3] | growth [4] | growth [5] | growth [6] | growth [7] | growth [8] | growth [9] | growth [10]
COc1cc(C2CC(c3ccc(Nc4nc(NCCO)nc(NCCO)n4)cc3)=NN2c2cc(Cl)cc(Cl)c2)cc(OC)c1OC (stereo not given) | 4.73% (active) | 106% | 11.9% | 14.4% | -24.5% (active) | 89.9% | 25.1% | 0.449% (active) | -17.5% (active) | 35%
Cc1cnc(SCc2ccc(Cl)cc2)[nH]c1=S | 94.8% | 111% | 89.5% | 94.2% | 113% | 105% | 78.7% | 94.4% | 92.8% | 121%
C=C1C(=O)O[C@H]2[C@H]1CC/C(COC(=O)N1CCC[C@H]1C(=O)Nc1ccc(OC)c(C(N)=O)c1O)=C\CC[C@@]1(C)O[C@@H]21 | 79.5% | 52.8% | 90.6% | 88.6% | 73.9% | -11.2% (active) | -28.1% (active) | 75.4% | 41.4% | -25.7% (active)
C#Cc1cccc(Nc2ncnc3ccc(NC(=O)c4ccccc4)cc23)c1 | 86.9% | 85.9% | 21.7% | 102% | 76.8% | 65% | 53.5% | 70.9% | 76.7% | 99.7%
COc1cccc2c1-c1ccccc1C2=O | 43.1% | 84.1% | 44.5% | 37.4% | 7.57% (active) | 74% | -13.7% (active) | 23.3% | 23.9% | 11.6%
COc1ccc(-c2cc(-c3nnc(SCC(=O)Nc4ccc(C(C)=O)cc4)o3)c3ccccc3n2)cc1 | 0.0219% (active) | 17.1% | 79.9% | -33.9% (active) | -54.4% (active) | -10.1% (active) | -28.7% (active) | 22.3% | -72.3% (active) | 21.7%
COC(=O)c1ccc2c(c1)NC(=O)[C@@H]1CCCN21 | 88.6% | 98.5% | 99.3% | 85.7% | 106% | 87.5% | 70% | 98.2% | 97.8% | 108%
COc1c(O)cc2oc3cc(O[C@@H]4OC(C)[C@@H](O)[C@H](O)C4O)c(CC=C(C)C)c(O)c3c(=O)c2c1CC=C(C)C (stereo not given in full) | 89.4% | 90.1% | 107% | 110% | 90.5% | 89.2% | 68.5% | 80% | 101% | 114%
Cc1nnc(/N=C2\NC(=O)/C(=C/c3ccsc3)S2)s1 | 89.8% | 96% | 92.2% | 80.8% | 67.5% | 96.6% | 78.1% | 100% | 94.6% | 92.2%
O=C1CC23OC(C(O)c4ccccc4N12)C1C(c2ccccc2)=NOC13 (stereo not given) | 66.7% | 82% | 79.7% | 68.5% | 76.5% | 43.3% | 40.8% | 82.9% | 37.2% | 50.6%
O=C(O)COc1ccc2c(=O)c3sc4c(=O)c5ccccc5c(=O)c4c3c(=O)c2c1 | -39.6% (active) | 28.6% | -96.5% (active) | -81.1% (active) | -63.2% (active) | 104% | 10.9% | -44.8% (active) | 70.9% | -46.2% (active)
COc1cc(/C=C/C(=O)c2cccs2)ccc1OCc1ccc(Cl)nc1 | 77.5% | 86.8% | 85.9% | 102% | 83.6% | 85.2% | 86.1% | 99% | 75.3% | 98.1%
CC(=O)Nc1ccc2c(c1)Cc1cc(F)ccc1-2 | 90.8% | 99.2% | 86.9% | 84.8% | 106% | 93.4% | 73.7% | 92.5% | 98% | 124%
N#CCNc1ccc(C(=O)O)cc1 | 101% | 95.3% | 114% | 98.3% | 103% | 94% | 90.4% | 87% | 104% | 110%
COc1ccc2nc3c(n2c1)C(=O)C(=O)c1ccccc1-3 | -42.1% (active) | 14.9% | -60.9% (active) | -72.9% (active) | 14.9% | 37.4% | -69.9% (active) | -24.3% (active) | 8.6% (active) | 42.7%
Nc1c(C(=O)c2ccccc2)sc2nc(-c3cc4ccccc4o3)cc(-c3ccc(Cl)cc3)c12 | 89.9% | 112% | 87% | 102% | 103% | -6.31% (active) | 84.7% | 106% | 107% | 99.4%
Nc1ccc2c(c1)C(=O)C(=O)c1c-2nc2ccccn12 | -42.8% (active) | 13.3% | -6.65% (active) | -2.15% (active) | 0.968% (active) | -21.4% (active) | 17.5% | -45.4% (active) | 71.4% | -49.2% (active)
COc1ccc(C2=NN(c3ccc(S(N)(=O)=O)cc3)C(c3ccc(Cl)cc3)C2)c(O)c1 (stereo not given) | 63.7% | 84.6% | 71.6% | 90.2% | 45% | 58.6% | 48.8% | 33% | 67.1% | 69.7%
CCCn1cc(/C=N\N=C2\C(=O)Nc3ccc(C)cc32)c2ccccc21 | 48% | 92% | 47.8% | 75.3% | 32.1% | 37.4% | 13.8% | 63.9% | 64.5% | -16.2% (active)
S=C(Nc1ccc(Cl)cc1)c1ccccn1 | 83% | 88.1% | 97.2% | 78.3% | 101% | 77.1% | 73.7% | 88.9% | 93.2% | 110%
NC[C@@H]1CCN(c2cc3c(cc2F)c(=O)n(N)c(=O)n3Cc2ccc(-c3ccccc3)cc2)C1 | 87.2% | 91.1% | 96.8% | 77.4% | 99.7% | 73.6% | 68.8% | 89.6% | 66.2% | 88.6%
CCOc1ccccc1C(=O)/C=C/c1cc2ccccc2[nH]c1=O | -55.2% (active) | 8.19% (active) | -2.24% (active) | -33.5% (active) | -4.96% (active) | 0.541% (active) | -38.6% (active) | 16.8% | -21.7% (active) | -50.8% (active)
N#Cc1ccc(C2C3=C(CCCC3=O)OC3=C2C(=O)c2ccccc2C3=O)cc1 (stereo not given) | 44.9% | 114% | 106% | 111% | 103% | 76.3% | 0.737% (active) | 108% | 94.7% | 109%
C1=CC2=CC=C3C=CC=C4C(c5nc6c7ccccc7c7ccccc7c6[nH]5)=CC(=C1)C2C34 (stereo not given) | 98.1% | 23.8% | 90.9% | 68.7% | 98.9% | 72.9% | 82.5% | 89.7% | 98.2% | 120%
C=C(C)[C@@H]1CC[C@]2(C(=O)OCCCC[P+](c3ccccc3)(c3ccccc3)c3ccccc3)CC[C@]3(C)[C@H](CC[C@@H]4[C@@]5(C)CC[C@H](OC(=O)C(Cl)Cl)C(C)(C)[C@@H]5CC[C@]43C)[C@@H]12 | -16.5% (active) | -78.5% (active) | 2.79% (active) | -0.785% (active) | -41.1% (active) | -67.4% (active) | -38.3% (active) | 0.629% (active) | -77.9% (active) | -74.4% (active)
CCOCCc1c(O)nc(SC)[nH]c1=O | 91.9% | 92% | 111% | 93.3% | 107% | 99.1% | 94.7% | 103% | 103% | 105%
